Bioassay records: PubChem, National Center for Advancing Translational Sciences (NCATS)
GLP1R ag = activates the human GLP-1 receptor. P43220. HEK293 GLP-1R CRE-luciferase, luminescence, 4-6 h; cells express a hypersensitive GLP-1R form. Potency, µM (top dose mostly 45.6 µM), actives largely listed as activators. 380,000 tested, 0.007% active. AID 624172
ClpP mod = qHTS Assay for Activators of ClpP | 340,000 tested, 1.9% active | purified B. subtilis ClpP, FRET peptide cleavage, 20 min | Potency, µM (highest dose often 57.5 µM) | ATP-dependent Clp protease proteolytic subunit (Bacillus subtilis (strain 168)), P80244; active means well fitted falling curve with a large enough effect; inconclusive means small, poorly fitted or top-dose-only effect; inactive means no such curve, though single readings can be large or run the other way; further: the source files actives as falling curves though it sought activators and does not explain the sign; nearly all actives have a fitted effect of over 65% in size
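FRET quenching reversal measured ClpP activation: 10 microg/mL B. subtilis ClpP at pH 8 with the FRET-FV decapeptide, read at 430 nm after 320 nm excitation. The 20-min minus 0-min signal was scaled between DMSO/no-enzyme wells and ADEP (5.8 microM final).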
D3 antag = antagonists of human D3 dopamine receptor; P35462; D3R cells, DiscoveRx beta-arrestin luminescence, antagonist mode; stronger effect = lower value; max response, negative = inhibition, %; 360,000 tested, 2.5% active; AID 652054; in the data active means max response below about -50%; inconclusive means no clear call, values can overlap the other calls
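Cells plated overnight at 1500 cells/well, then exposed to library compounds with dopamine controls for 90 minutes at 37 degrees C. DiscoveRx reagent added for 30–60 minutes at room temperature; luminescence read, quantitative HTS format.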
GLP-1R inv ag = acts as inverse agonist at human GLP-1 receptor. P43220. HEK293 GLP-1R CRE-luciferase, luminescence, 24 h; GLP-1R form is constitutively active. Potency, µM (titrated, usually from 38.3 µM), most hits filed as inhibitors. 410,000 tested, 1.6% active; further: nearly all actives have a fitted effect of over 55% in size
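Cells are plated, allowed 12 hours at 37 deg C, then treated with compounds for 24 hr before luciferase detection reagent is added and luminescence is read after 12 min at room temperature. The HEK293 line carries constitutively active GLP-1R with a cAMP-responsive reporter.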
DRD3 agonist = activates the human D3 dopamine receptor | D3R DiscoveRx beta-arrestin cells, luminescence, 90 min | max activation, % | 410,000 tested, 0.58% active | AID 652048; in the data active means max activation above about 30%
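Agonist mode: compounds and dopamine controls were applied to plated cells for 90 min at 37 degrees C after an overnight attachment at 1500 cells/well. Luminescent read-out followed 30 - 60 minutes at room temperature with DiscoveRx detection reagent.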
GLP1R cytotox = cytotoxicity counter-screen for GLP-1 receptor inverse agonists; HEK293 cAMP-luciferase reporter cells, luminescence, 24 h; Potency, µM (doses to about 38.3 µM), hits mostly inhibitors; 410,000 tested, 0.13% active; AID 624418;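 further: loss of luciferase light is scored as toxicity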
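Cells in DMEM/10% Nu serum/1% pen-strep, 1536-well format. Pre-incubated 12 h, dosed with 23 nL compound, incubated a further 24 h. Luciferase detection, 12 min at room temp, luminescence.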
A number is an active result; - = inactive; ? = inconclusive; . = not tested or not shown; ! = a repeat was not active. Shown are actives, neighbours in structure and some others; about 5.7% of the full set was active somewhere. Unless noted, the call rests on the fitted dose curve; in most records, active means well fitted curve in the direction sought with a large enough effect; inconclusive means small, poorly fitted or top-dose-only effect, or another doubt; inactive means no such curve, though single readings can be large; an effect the other way counts as inactive or inconclusive.

SMILES	GLP1R ag	ClpP mod	D3 antag	GLP-1R inv ag	DRD3 agonist	GLP1R cytotox
CCN(Cc1nc2cc(Cl)ccc2c(=O)[nH]1)C(=O)COc1ccccc1Cc1ccccc1	-	-	-	?	-	?
CCN1CCN(c2nc(NCCO)c3ccccc3n2)CC1	-	-	-	-	-	-
CCOC(=O)C1=CC[C@@H](c2cccc(Br)c2)N(S(=O)(=O)c2ccc(F)cc2)[C@H]1c1cccc(Cl)c1	.	-	-	?	-	-
CCn1c(=NC(=O)c2ccc(S(=O)(=O)N3CCCC3)cc2)sc2cc(Br)ccc21	-	?	.	-	-	-
C=C(C)CNC(=S)N/N=C(\C)c1ccc(OC)cc1	-	-	-	5.6µM	-	?
O=C(CCCn1c(=O)c2sccc2n(Cc2ccc(Cl)cc2)c1=O)NCc1ccc2c(c1)OCO2	.	-	.	-	-	-
CC(=O)N1CCOc2cc(S(=O)(=O)N(C)Cc3ccccc3)c(Cl)cc21	-	-	.	-	-	-
CCCCn1c(N)c(N(CC(C)C)C(=O)COC(=O)c2ccccc2NCCO)c(=O)[nH]c1=O	-	16µM	-	-	-	-
NC[C@H](O)c1ccc(O)c(O)c1	?	-	-	-	47!	-
COc1ccc(CCN2C(=O)CCC3=C2CCCC3=O)cc1OC	-	-	-	-	-	-
CC(C)(C)NS(=O)(=O)c1cccc(S(=O)(=O)c2cccc(S(=O)(=O)NC(C)(C)C)c2)c1	-	-	-122.5	-	-	-
COC(=O)c1ccc(NC(=O)CC2C(=O)N(c3ccccc3)C(=O)N2Cc2ccc(F)cc2)cc1 (configuration not stated)	.	-	.	-	-	-
CCOc1ccc(OCCNC2CCCC2)cc1	-	-	-60	-	-	-
COc1ccc(CCNC(=O)c2sc3nc4n(c(=O)c3c2C)CCCC4)cc1OC	.	-	.	-	-	-
O=C(CSc1nc2nc(-c3cccs3)cc(C(F)(F)F)c2c(=O)[nH]1)C(F)(F)F	-	-	-	-	-	-
O=C(O)C1C2C=CC(C2)C1C(=O)NCc1ccc(Cl)c(Cl)c1 (configuration not stated)	-	-	-	11µM	-	-
Cc1sc(NC(=O)c2ccco2)nc1-c1ccc2c(c1)CC(C)N2C(=O)C1CC1 (configuration not stated)	-	-	-	-	42	?
Nc1c(C(=O)NC2CCCCC2)nsc1C(=O)OCC(=O)NC1CCCCC1	-	25µM	-	-	-	-
CN(CC(=O)Nc1ccc(F)cc1)C(=O)COc1ncnc2ccccc12	-	-	-	-	-	-
COC(=O)Cn1c(=NC(=O)c2cccc(OC)c2)sc2cc(OC)ccc21	-	25.1µM	-	-	-	-
COc1cccc(C(C)(O)c2nc(-c3ccc(S(C)(=O)=O)cc3)cs2)c1 (configuration not stated)	-	-	-	-	80	-
Cc1c(C(=O)N/N=C/c2cccs2)nnn1-c1nonc1N	-	-	-	-	36	-
CC1(C(=O)NS(=O)(=O)c2ccc(Cl)cc2)CCN1C(=O)CCc1ccc(Cl)cc1Cl (configuration not stated)	-	-	-52	-	-	-
COc1ccc(-c2nc3c(c(=O)[nH]c(=O)n3Cc3ccccc3)n2Cc2ccccc2)cc1	-	28µM	-	-	-	-
CCNC(=O)[C@@H]1CCCN1C(=O)[C@H](CCCN=C(N)N)NC(=O)[C@H](CC(C)C)NC(=O)[C@@H](Cc1c[nH]c2ccccc12)NC(=O)[C@H](Cc1ccc(O)cc1)NC(=O)[C@H](CO)NC(=O)[C@H](Cc1c[nH]c2ccccc12)NC(=O)[C@H](Cc1cnc[nH]1)NC(=O)[C@@H]1CCC(=O)N1	-	.	.	.	-	.
SMILES	GLP1R ag	ClpP mod	D3 antag	GLP-1R inv ag	DRD3 agonist	GLP1R cytotox
CCC1Nc2ncnc(N3CCCCC3)c2N(Cc2ccc(C)cc2)C1=O (configuration not stated)	-	-	?	?	-	-
Cc1ccc(CNC(=O)C2CCN(S(=O)(=O)N3CCOCC3)CC2)cc1	-	-	-	-	40.3	-
CCCCn1nnnc1C(C1CC1)N1CCN(C/C=C/c2ccccc2)CC1 (configuration not stated)	-	-	-137	?	-	-
COc1ccc(CN2C(=O)C(Cc3ccccc3)Nc3ncnc(N4CCCCC4)c32)cc1 (configuration not stated)	-	-	-53	?	-	-
N#Cc1c(N)n(-c2cccc(Cl)c2)c2nc3ccccc3nc12	-	-	.	-	-	-
CC1CN(C(=O)Nc2ccc(C(=O)NCc3ccccc3F)cc2)c2ccccc2S1 (configuration not stated)	.	-	.	-	-	-
